The panel holds about 79,000 compounds, 15% with a hit somewhere; the sample as a whole holds those more often. Values without a mark were called inactive. Activity calls are given as the source filed them. Rule as the data show it: active = growth inhibition above about 70%; inactive = the rest.

Test [1] can be described thus: NCI Yeast Anticancer Drug Screen. Data for the rad50 strain (AID 155).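 Also: 0% = growth of vehicle-only cultures of the same strain.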 To be noted: S. cerevisiae rad50 strain growth inhibition, active compounds read high. In a few lines: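 A DNA repair-deficient yeast mutant serves as the test organism; compound-induced growth inhibition is calculated against vehicle-treated cells.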
Test [2] in a line: NCI Yeast Anticancer Drug Screen. Data for the mec2-1 strain (AID 157). The following applies: S. cerevisiae mec2-1 strain, active compounds read high. In a few lines: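 Mutant yeast (mec2-1) grown with compound; growth inhibition relative to vehicle control reported.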
A short description of test [3]: NCI Yeast Anticancer Drug Screen. Data for the sgs1 mgt1 strain (AID 161).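 Also: 0% = growth of cultures given vehicle only.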 To be noted: S. cerevisiae sgs1 mgt1 strain, active compounds read high. In a few lines:
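Yeast cells carrying a defined DNA-repair defect were exposed to test compounds. Growth inhibition was measured relative to vehicle-treated controls.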

Test [4] in a line: NCI Yeast Anticancer Drug Screen. Data for the cln2 rad14 strain (AID 165).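 Also: 0% = growth equal to vehicle treated cultures.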 The following applies: S. cerevisiae cln2 rad14 strain, active compounds read high. A digest of the protocol:
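Readout is yeast growth inhibition versus vehicle-treated controls, using a strain with cln2 and rad14 alterations exposed to compound.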

A short description of test [5]: NCI Yeast Anticancer Drug Screen. Data for the bub3 strain (AID 167). To be noted: S. cerevisiae bub3 mutant strain, active compounds read high. In a few lines: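 Inhibition values come from growth of compound-treated mutant yeast normalised to vehicle-treated controls.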
Test [6] in a line: NCI Yeast Anticancer Drug Screen. Data for the mlh1 rad18 strain (AID 175). The following applies: S. cerevisiae mlh1 rad18 strain growth inhibition, active compounds read high. A digest of the protocol:
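Genetically defined yeast (DNA repair-deficient) exposed to compounds; growth inhibition determined relative to vehicle.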

Where [7] appears, read: at 5.0 µM (retest, dose inferred, filed as 0.5).
[8] abbreviates: at 50.0 µM (retest, dose inferred, filed as 5.0).

Regarding `O=C(COc1ccccc1)Oc1c(Cl)c(Cl)c(Cl)c(Cl)c1Cl`, the growth inhibition in test [1] (setting [7]) was 23%; in test [1] (setting [8]), 94% (active); in test [1] (at 50.0 µM) it was 94% (active); in test [2] (setting [7]) it was 28%; in test [2] (setting [8]) it was 97% (active); in test [2] (at 50.0 µM), 98% (active). For the same compound, the growth inhibition in test [3] (setting [7]) is 34%; in test [3] (setting [8]) it was 98% (active); in test [3] (at 50.0 µM) it was 96% (active); in test [4] (setting [7]), 10%; in test [4] (setting [8]), 97% (active); in test [4] (at 50.0 µM), 96% (active). Moreover, the growth inhibition in test [5] (setting [7]) was 11%; in test [5] (setting [8]), 96% (active); in test [5] (at 50.0 µM), 98.3% (active); in test [6] (setting [7]) it was 23%; in test [6] (setting [8]) it was 97% (active); in test [6] (at 50.0 µM), 97.5% (active).
On to `CN(C)CC1CCC/C(=C\c2ccc(Cl)c(Cl)c2)C1=O` (configuration not stated), for which the growth inhibition in test [1] (setting [7]) was 19%; in test [1] (setting [8]), 98% (active); in test [1] (at 50.0 µM), 69.3%; in test [2] (setting [7]), 9%; in test [2] (setting [8]), 98% (active); in test [2] (at 50.0 µM) it was 81.8% (active). Also, the growth inhibition in test [3] (setting [7]) is -1%; in test [3] (setting [8]), 97% (active); in test [3] (at 50.0 µM), 86.5% (active); in test [4] (setting [7]), 7%; in test [4] (setting [8]) it was 97% (active); in test [4] (at 50.0 µM), 86.5% (active). The growth inhibition in test [5] (setting [7]) was -22%; in test [5] (setting [8]), 98% (active); in test [5] (at 50.0 µM), 86% (active); in test [6] (setting [7]) it was 6%; in test [6] (setting [8]), 97% (active); in test [6] (at 50.0 µM), 89.3% (active).
Consider `O=C(CC(c1ccccc1)c1ccccc1)NCCCCN1CCCCCCC1`, for which the growth inhibition was 27% in test [1] (setting [7]); 89% (active) in test [1] (setting [8]); 12% in test [1] (at 50.0 µM); 19% in test [2] (setting [7]); 96% (active) in test [2] (setting [8]); -9% in test [2] (at 50.0 µM). The growth inhibition in test [3] (setting [7]) is 25%; in test [3] (setting [8]) it was 94% (active); in test [3] (at 50.0 µM), 22.9%; in test [4] (setting [7]), 2%; in test [4] (setting [8]) it was 90% (active); in test [4] (at 50.0 µM), 89.7% (active). Besides, the growth inhibition was 5% in test [5] (setting [7]); 93% (active) in test [5] (setting [8]); 26.4% in test [5] (at 50.0 µM); 16% in test [6] (setting [7]); 93% (active) in test [6] (setting [8]); 19.4% in test [6] (at 50.0 µM).
Turning to `CN1C/C(=C\c2ccccc2)C(=O)/C(=C/c2ccccc2)C1`, the growth inhibition in test [1] (setting [7]) was 13%; in test [1] (setting [8]) it was 99% (active); in test [1] (at 50.0 µM), 54.5%; in test [2] (setting [7]) it was 16%; in test [2] (setting [8]) it was 100% (active); in test [2] (at 50.0 µM), 10.2%. Further, the growth inhibition in test [3] (setting [7]) is 19%; in test [3] (setting [8]) it was 99% (active); in test [3] (at 50.0 µM) it was 19%; in test [4] (setting [7]), 14%; in test [4] (setting [8]), 98% (active); in test [4] (at 50.0 µM), 52.5%. Further, the growth inhibition in test [5] (setting [7]) was 10%; in test [5] (setting [8]), 99% (active); in test [5] (at 50.0 µM), 14.6%; in test [6] (setting [7]) it was 11%; in test [6] (setting [8]), 99% (active); in test [6] (at 50.0 µM), 21.4%.
As to `Cc1nc2c(cnn2-c2ccccc2)c(=O)o1`, the growth inhibition in test [1] (setting [7]) is -143%; in test [1] (setting [8]) it was -140%; in test [1] (at 50.0 µM), 28.3%; in test [2] (setting [7]), -52%; in test [2] (setting [8]), -52%; in test [2] (at 50.0 µM) it was 2.25%. The growth inhibition in test [3] (setting [7]) was -57%; in test [3] (setting [8]), -62%; in test [3] (at 50.0 µM) it was -3.15%; in test [4] (setting [7]), -52%; in test [4] (setting [8]), -45%; in test [4] (at 50.0 µM) it was -31.2%. In addition, the growth inhibition in test [5] (setting [7]) is -65%; in test [5] (setting [8]), -73%; in test [5] (at 50.0 µM), -0.85%; in test [6] (setting [7]), -115%; in test [6] (setting [8]), -108%; in test [6] (at 50.0 µM), 50.6%.
As for `CCCCCCCCCCCC[N+]1(C)CCCC1c1cccnc1` (configuration not stated), the growth inhibition in test [1] (setting [7]) was 19%; in test [1] (setting [8]), 97% (active); in test [1] (at 50.0 µM), 50.5%; in test [2] (setting [7]), 13%; in test [2] (setting [8]) it was 98% (active); in test [2] (at 50.0 µM), 97.5% (active). Also, the growth inhibition in test [3] (setting [7]) is 4%; in test [3] (setting [8]), 98% (active); in test [3] (at 50.0 µM) it was 51.9%; in test [4] (setting [7]), 5%; in test [4] (setting [8]), 98% (active); in test [4] (at 50.0 µM), 94.3% (active). The growth inhibition was 27% in test [5] (setting [7]); 92% (active) in test [5] (setting [8]); 97.5% (active) in test [5] (at 50.0 µM); 19% in test [6] (setting [7]); 97% (active) in test [6] (setting [8]); 96.9% (active) in test [6] (at 50.0 µM).
`CC(=O)Nc1ccc2c(c1)C(S)c1ccccc1-2` (configuration not stated): the growth inhibition in test [1] (setting [7]) is -5%; in test [1] (setting [8]), 32%; in test [1] (at 50.0 µM), 52%; in test [2] (setting [7]) it was 9%; in test [2] (setting [8]) it was 27%; in test [2] (at 50.0 µM) it was 31.7%. The growth inhibition in test [3] (setting [7]) was 2%; in test [3] (setting [8]), 53%; in test [3] (at 50.0 µM), 46.6%; in test [4] (setting [7]), -70%; in test [4] (setting [8]), 18%; in test [4] (at 50.0 µM), 33.2%. Besides, the growth inhibition was -1% in test [5] (setting [7]); -60% in test [5] (setting [8]); 49.4% in test [5] (at 50.0 µM); -2% in test [6] (setting [7]); 71% (active) in test [6] (setting [8]); 37.2% in test [6] (at 50.0 µM).
`CC(C)=C1C=C2CCC3C(C)(C(=O)O)CCCC3(C)C2CC1` (configuration not stated) (tested in a mixture with another compound): the growth inhibition was -4% in test [1] (setting [7]); 90% (active) in test [1] (setting [8]); 72.5% (active) in test [1] (at 50.0 µM); -5% in test [2] (setting [7]); 61% in test [2] (setting [8]); 40.1% in test [2] (at 50.0 µM). Also, the growth inhibition is -5% in test [3] (setting [7]); 48% in test [3] (setting [8]); 59.4% in test [3] (at 50.0 µM); -5% in test [4] (setting [7]); 47% in test [4] (setting [8]); 20.3% in test [4] (at 50.0 µM). Moreover, the growth inhibition was -7% in test [5] (setting [7]); 98% (active) in test [5] (setting [8]); 38.8% in test [5] (at 50.0 µM); -1% in test [6] (setting [7]); 76% (active) in test [6] (setting [8]); 60.8% in test [6] (at 50.0 µM).
Regarding `CC(=O)OC1CCC2(C)C(CCC3C4=CCC(C5COC(=O)C5)C4(C)CCC32)C1` (configuration not stated), the growth inhibition in test [1] (setting [7]) is -1%; in test [1] (setting [8]), 79% (active); in test [1] (at 50.0 µM) it was 77.2% (active); in test [2] (setting [7]), 17%; in test [2] (setting [8]), 94% (active); in test [2] (at 50.0 µM) it was 61.5%. Also, the growth inhibition in test [3] (setting [7]) is -5%; in test [3] (setting [8]), 88% (active); in test [3] (at 50.0 µM), 84.7% (active); in test [4] (setting [7]), -2%; in test [4] (setting [8]), 89% (active); in test [4] (at 50.0 µM) it was 63.1%. The growth inhibition in test [5] (setting [7]) was 4%; in test [5] (setting [8]) it was 91% (active); in test [5] (at 50.0 µM), 59.8%; in test [6] (setting [7]) it was 11%; in test [6] (setting [8]), 90% (active); in test [6] (at 50.0 µM) it was 78.1% (active).
